From PubChem BioAssay (NCI)
About 83,000 compounds went through this panel and 20% of them were active in at least one assay; those are over-represented in the sample as a whole.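 Single-concentration screen, 48 h exposure, 96-well plates. Endpoint: percent growth. Below 10 = active.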 Values without a mark were called inactive. Activity calls are given as the source filed them.

Columns and labels:
Experiment in all cases: NCI-60 one-dose screen, 48 h (100 = growth as untreated, 0 = no growth, -100 = all killed)
Conditions in all cases: 10 µM unless noted
SK-MEL-2 melanoma = test system: SK-MEL-2 melanoma
EKVX NSCLC = test system: EKVX NSCLC
SN12C renal = test system: SN12C renal
UO-31 renal = test system: UO-31 renal
TK-10 renal = test system: TK-10 renal
ACHN renal = test system: ACHN renal
CAKI-1 renal = test system: CAKI-1 renal
A498 renal = test system: A498 renal
CCRF-CEM leukemia = test system: CCRF-CEM leukemia
MOLT-4 leukemia = test system: MOLT-4 leukemia
SR leukemia = test system: SR leukemia
RPMI-8226 leukemia = test system: RPMI-8226 leukemia
OVCAR-8 ovarian = test system: OVCAR-8 ovarian
OVCAR-5 ovarian = test system: OVCAR-5 ovarian
OVCAR-4 ovarian = test system: OVCAR-4 ovarian
SK-OV-3 ovarian = test system: SK-OV-3 ovarian
IGROV1 ovarian = test system: IGROV1 ovarian
OVCAR-3 ovarian = test system: OVCAR-3 ovarian
HS 578T breast = test system: HS 578T breast
NCI/ADR-RES ovarian = test system: NCI/ADR-RES ovarian

Compound | growth (SK-MEL-2 melanoma) | growth (EKVX NSCLC) | growth (SN12C renal) | growth (UO-31 renal) | growth (TK-10 renal) | growth (ACHN renal) | growth (CAKI-1 renal) | growth (A498 renal) | growth (CCRF-CEM leukemia) | growth (MOLT-4 leukemia) | growth (SR leukemia) | growth (RPMI-8226 leukemia) | growth (OVCAR-8 ovarian) | growth (OVCAR-5 ovarian) | growth (OVCAR-4 ovarian) | growth (SK-OV-3 ovarian) | growth (IGROV1 ovarian) | growth (OVCAR-3 ovarian) | growth (HS 578T breast) | growth (NCI/ADR-RES ovarian)
Cn1c(=O)cc(NC(=O)CN2CCN(c3cc4c(cc3F)c(=O)c(C(=O)O)cn4C3CC3)CC2)[nH]c1=O | 107% | 92.9% | 97.4% | 88.7% | 105% | 99.9% | 88.2% | 102% | 103% | 107% | 103% | 97.3% | 98% | 95.9% | 96.9% | 112% | 101% | 99.5% | 103% | 98.1%
CC(C)(C)n1cc(-c2ccnc(NCCCNS(=O)(=O)c3ccc(Cl)cc3)c2)c(-c2cccc(O)c2)n1 | -64% (active) | 20.5% | 18.1% | 11% | 43.7% | 8.91% (active) | 19.2% | -8.44% (active) | 8.5% (active) | -17.3% (active) | -34.5% (active) | -29.7% (active) | 6.22% (active) | -20.5% (active) | 23.4% | 37.4% | 8.56% (active) | 4.31% (active) | -12.2% (active) | 12.2%
O=C(NNC(=O)N1c2ccccc2C=Cc2ccccc21)c1ccccc1 | 119% | 91.7% | 102% | 96% | 96% | 102% | 97.3% | 103% | 98.9% | 102% | 96.6% | 104% | 105% | 103% | 103% | 112% | 110% | 113% | 109% | 99.8%
C=C(C)[C@@H]1C[C@@H]2Cc3ccc(Cl)c(C)c3N1O2 | 96.4% | 86.2% | 97.3% | 99.3% | 53.8% | 96.8% | 89.8% | 83.2% | -68.9% (active) | -2.28% (active) | 80.2% | 78.6% | 107% | 79.5% | 91.7% | 99.6% | 111% | 105% | 97% | 94.2%
Cc1c(C(=O)/C=C/c2csc3ccccc23)[n+](=O)c2ccccc2n1[O-] | 95.3% | 67.8% | 78.7% | 36.8% | 76.5% | 85% | 17% | 118% | 51.9% | 81.8% | 13.5% | 7.86% (active) | 21.1% | 94.5% | 43.5% | 76.4% | 16.6% | -38.8% (active) | 93.9% | 22.5%
CCC(=O)Oc1ccc(/C(=C(/C)Cc2cccc(OC)c2)c2ccc(OCCN(C)C)cc2)cc1 | 100% | 94.4% | 85.9% | 67.4% | 99.4% | 99.5% | 91.3% | 84.4% | 42.8% | 68.4% | -0.896% (active) | 70.7% | 102% | 99.1% | 87.3% | 114% | 95.4% | 92% | 93.5% | 100%
C=C(C)[C@@H]1CC[C@]2(C(=O)O)CC[C@]3(C)[C@H](CC[C@@H]4[C@@]5(C)C[C@@H](CC#Cc6ccc(C(F)(F)F)cc6)[C@H](O)C(C)(C)[C@@H]5CC[C@]43C)[C@@H]12 | -27% (active) | 24.3% | 17.6% | 41% | 38.2% | 31.2% | 50% | -36.1% (active) | -2.71% (active) | 4.32% (active) | 15.6% | 9.12% (active) | 3.74% (active) | 52% | 1.55% (active) | 36.2% | 19.5% | -3.44% (active) | 24.1% | 76.1%
COc1ccc(C2C(C#N)=C(N)Oc3c2ccc2ccccc32)cc1 (stereo not given) | 24.8% | 73.8% | 51.5% | 38.8% | 81% | 52.5% | 30.8% | 0% (active) | 24.2% | 31.7% | 37.4% | 44.3% | 56.5% | 73.3% | 62.3% | 57.8% | 41% | 15.4% | 47.1% | 5.02% (active)
CCCCCCCCCCCC(=O)NCCC[N+](C)(C)CC(=O)[O-] | 96.3% | 103% | 103% | 97.6% | 76.6% | 109% | 95.8% | 91% | 89.5% | 78.6% | 68.8% | 93.2% | 96.9% | 90.2% | 97.7% | 103% | 76.7% | 99.8% | 105% | 102%
C=C1C(=O)O[C@H]2[C@H]1CC/C(Cn1cc(CNC(=O)/C=C/c3c[nH]c4ccccc34)nn1)=C\CC[C@@]1(C)O[C@@H]21 | 90.9% | 99.5% | 88.4% | 92.6% | 123% | 94% | 88.9% | 98.9% | 1.25% (active) | 89.5% | 56.6% | 13% | 98.9% | 114% | 100% | 103% | 86.2% | 30.5% | 95.4% | 108%
Brc1cccc(-c2cc(-c3ccc4nccnc4c3)[nH]n2)c1 | 46.3% [25 µM] | 16% [25 µM] | 35.5% [25 µM] | 38.8% [25 µM] | 52.1% [25 µM] | 39.6% [25 µM] | 29.4% [25 µM] | -9.23% [25 µM] (active) | 15.3% [25 µM] | 30.2% [25 µM] | 33.8% [25 µM] | 20.3% [25 µM] | 29.3% [25 µM] | 38.2% [25 µM] | 48.3% [25 µM] | 33.2% [25 µM] | 27.8% [25 µM] | 4.18% [25 µM] (active) | 13.7% [25 µM] | 2.03% [25 µM] (active)
C=C1C(=O)O[C@H]2[C@H]1CC/C(Cn1cc(CNC(=O)Cc3cn(C(=O)c4ccc(Cl)cc4)c4ccc(OC)cc34)nn1)=C\CC[C@@]1(C)O[C@@H]21 | 17.1% | 52.6% | 19.3% | 30.2% | -46.8% (active) | 15% | 67.4% | 53.7% | -34% (active) | -23.5% (active) | -28% (active) | -40.2% (active) | -64.2% (active) | 58.3% | 18.8% | 88.9% | -18.7% (active) | -82.3% (active) | 24.7% | 95.9%
O=C(O)Cc1cccc(=O)c(O)c1C(=O)O | 97.5% | 110% | 101% | 84.2% | 108% | 101% | 96.1% | 114% | 98.3% | 106% | 103% | 88.8% | 105% | 96.4% | 117% | 107% | 110% | 114% | 112% | 117%
COc1cc(NC(N)=NCCC(C)(C)Oc2ccc(C(F)(F)F)cc2)ncc1C#N | -38.5% (active) | 27.1% | -90.3% (active) | -23.5% (active) | -74.2% (active) | 2.74% (active) | 51.6% | 42.8% | -13.8% (active) | -20.8% (active) | -54.9% (active) | -49.6% (active) | -76.6% (active) | 28.9% | 12% | 48.8% | -38.9% (active) | -75% (active) | 38.1% | 0.0363% (active)
